This passage reports percent growth results from the supplement of paper PMC5940239.

Structures are written as SMILES. Values without a mark were called inactive.

The test system of the experiment is Madurella mycetomatis MM55. Description: percent growth relative to solvent control; higher = less inhibition, active = 20 or less. To be noted: 100 µM; 7 days.
Turning to `CNC(=O)c1cc(S(=O)(=O)N2CCN(c3ccccn3)CC2)cs1`, the percent growth is 143%.

`CC(C)(C)OC(=O)N1CCN(c2cc(-c3ccc(Oc4ccccc4)cc3)n[nH]2)CC1`: the percent growth is 112%.

Take `Cc1cc2ccccc2n1CC(=O)N1CC(C(=O)N2CCCCC2)Oc2ccccc21` (stereo not drawn): the percent growth was 82.1%.

As to `Cc1ccc2oc(-c3cc(NC(=O)Cc4ccccc4)ccc3Cl)nc2c1`, the percent growth was 96%.

In the case of `CS(=O)(=O)N1CCC(CCn2nc(Cc3cccc4ccccc34)c3c(N)ncnc32)CC1`, the percent growth was 81.9%.

On to `NC(=O)c1cc(-c2ccsc2)ccc1OCCOc1ccccc1`, for which the percent growth is 103%.

For the compound `CCC(C)NC(=O)c1ccc(NC(=O)C2(c3ccccc3)CCCC2)cc1` (stereo not drawn), the percent growth was 96.7%.

On to `CCN(CC)S(=O)(=O)c1ccc(Cl)c(C(=O)Nc2ccc3nc(C)sc3c2)c1`, for which the percent growth was 119%.

For the compound `Cc1cccc(NC(=O)c2cc(S(=O)(=O)N(C)c3ccc(F)cc3)ccc2Cl)n1`, the percent growth was 70%.

As for `COc1ccc(N(CCc2cccc(C)n2)C(=O)C2CCCCC2)cc1`, the percent growth is 28%.

`O=C(C(Cc1c[nH]c2ccccc12)NS(=O)(=O)c1ccc(Cl)cc1)N1CCCCC1` (stereo not drawn): the percent growth is 43.6%.

With `COc1cc(Br)cc2cc(C(=O)Nc3cccc(C(F)(F)F)c3)c(=O)oc12`, the percent growth was 125%.

With `CCCCc1ccc(NC(=O)Nc2ccc(O[C@H]3CCCC[C@@H]3N(C)c3ccccc3)c(F)c2)cc1`, the percent growth was 122%.

For the compound `Cc1cc(NC(=O)c2ccc(S(=O)(=O)N(Cc3ccccc3)C(C)C)cc2)no1`, the percent growth is 92.5%.

With `O=C(Nc1nnc(S)s1)c1cc(Br)ccc1Cl`, the percent growth was 97%.

Consider `CC(C)(C)c1cc(C(=O)N2CCN(c3nccnc3C#N)CC2)n(Cc2ccccc2)n1`, for which the percent growth is 56.8%.

Consider `CC(C)(C)CN1C(=O)C(c2ccccc2)(c2ccccc2)N=C1N`, for which the percent growth is 66.1%.

As for `CNC(=O)C1Cc2ccccc2N1C(=O)Cc1ccc(F)cc1` (stereo not drawn), the percent growth is 116%.

Take `Cc1cc(NC(=O)c2ccc(Oc3ccc(Cl)cc3O)o2)no1`: the percent growth was 135%.

Turning to `CS(=O)(=O)c1ccccc1C(=O)N(Cc1ccccc1)c1ccccc1`, the percent growth was 91%.

Take `O=C(Nc1ccccc1-c1nc2c(C(=O)O)cccc2o1)c1ccccc1`: the percent growth is 94%.

`Cc1nc2ccccn2c1C(=O)NCc1ccc(Cl)cc1`: the percent growth is 33.1%.

`Nc1ncnc2[nH]nc(Cc3cccc4ccccc34)c12`: the percent growth is 118%.

On to `N#Cc1nc(-c2ccccc2)oc1S(=O)(=O)c1ccc(Cl)cc1`, for which the percent growth was 31.4%.

`Cc1ccc2[nH]c3c(NCCN(C)C)ncnc3c2c1`: the percent growth is 94.1%.

Regarding `COc1nc2ccc(Br)cc2cc1[C@@H](c1ccccc1)[C@@](O)(CCN(C)C)c1cccc2ccccc12`, the percent growth is 100%.

For the compound `CC(C)(C)c1cc(C(=O)Nc2cccnc2)cc(C(=O)Nc2cccnc2)c1`, the percent growth is 153%.

As to `CC(=O)Nc1ccc(NC(=O)c2cc(-c3cc(Cl)ccc3O)[nH]n2)cc1`, the percent growth was 155%.

Turning to `Cc1nn2c(=O)c3c([nH]c2c1-c1ccc(Cl)cc1)CCCC3`, the percent growth was 89.2%.

As for `CC(C)(CN)c1nc(-c2ccc(Cl)c(O)c2)c(-c2ccnc(N)n2)[nH]1`, the percent growth was 88.2%.

For `COc1ccc(-c2cnc3ccc(NCc4ccc(S(N)(=O)=O)cc4)nn23)cn1`, the percent growth is 86.7%.

For the compound `CCCCS(=O)(=O)Nc1ccc2cnn(C)c2c1`, the percent growth was 106%.

Consider `Cc1ccc(S(=O)(=O)N2CCN(C(=O)c3cc(-c4ccccc4)[nH]n3)CC2)cc1`, for which the percent growth was 146%.

For the compound `CC(C)(C)OC(=O)N1CCC(Cn2nc(-c3cnc4ccccc4c3)c3c(N)ncnc32)CC1`, the percent growth was 99.2%.

In the case of `O=C(NCCc1c[nH]c2ccccc12)c1cc2ccccc2oc1=O`, the percent growth was 109%.

Turning to `CCOc1ccc(OCC(=O)Nc2cc(C)cc(C)c2)cc1`, the percent growth is 89.4%.

In the case of `Brc1c(-c2ccc3c(c2)OCO3)nc2ncccn12`, the percent growth is 85.6%.

Consider `Cc1cc(Cl)c(S(=O)(=O)N2CCCC2)cc1OCC(=O)NC1CCCCC1`, for which the percent growth was 104%.
